Measurements reported in PubChem BioAssay (NCATS).
Results filed as inconclusive are left out. Activity calls are given as the source filed them. Unless noted, the call rests on the fitted dose curve; in most records, active means well fitted cell-killing curve with a large enough effect; inconclusive means small, poorly fitted or top-dose-only effect; inactive means flat fitted curve, though single readings scatter.

What was measured:
[1] = Cell Viability - LYMP2-025 (AID 976);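 further: series mostly up to about 92 µM; plate controls were DMSO only for no effect and tetraoctylammonium bromide control for full effect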
Method in brief: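 Seed 2500 LYMP2-025 cells/well; 5 hr at 37 C; add compound; 24 hr at 37 C; add CellTiter-Glo; 30 min RT; read luminescence. AC50 from Hill-modelled concentration-response.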

[2] = Cell Viability - LYMP2-002 (AID 977);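 further: series mostly up to about 92 µM; plate controls were DMSO only for no effect and 92 µM tetraoctylammonium bromide for full effect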
Method in brief: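 Luminescent ATP readout (CellTiter-Glo, 30 min room temperature) after 24 h compound exposure at 37 C of a human lymphoblastoid line, 2500 cells/well. AC50 values derived by standard Hill fitting of qHTS concentration-response data.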

[3] = Cell Viability - LYMP2-006 (AID 978); further: series mostly up to about 92 µM; on the % scale 0 is the no-effect control and ±100 the full control effect; nearly all actives have a fitted effect of over 60% in size
Method in brief: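 Cells are seeded at 2500 per well and rested 5 hr at 37 C. Compounds are added across a concentration series for 24 hr at 37 C, after which ATP is quantified by luciferase luminescence.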

[4] = Cell Viability - LYMP2-007 (AID 979);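 further: cells exposed to compound for 24 h before reading; 0% = DMSO only and the negative end = 92 µM tetraoctylammonium bromide; nearly all actives have a fitted effect of over 60% in size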
Method in brief: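 Luminescent ATP signal (CellTiter-Glo) serves as the viability read-out after 24 hr compound treatment of lymphoblastoid cells in complete medium at 37 C. Concentration-response data were fitted to the Hill equation to give AC50 values.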

[5] = Cell Viability - LYMP2-008 (AID 980); further: on the % scale 0 is the no-effect control and ±100 the full control effect; nearly all actives have a fitted effect of over 60% in size
Method in brief: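 qHTS, human lymphoblastoid line, 2500 cells/well; 5 hr preincubation, 24 hr compound, 37 C. CellTiter-Glo ATP luminescence. AC50 via Hill equation. Tetraoctylammonium bromide positive control.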

[6] = Cell Viability - LYMP2-010 (AID 981); further: on the % scale 0 is the no-effect control and ±100 the full control effect; nearly all actives have a fitted effect of over 55% in size
Method in brief: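 Luminescent ATP signal (CellTiter-Glo) served as the viability read-out. Cells of the human lymphoblastoid line were treated with compound over a concentration range for 24 hours at 37 C, and AC50 values came from Hill-equation modeling.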

[7] = Cell Viability - LYMP2-012 (AID 982);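 further: cellular ATP by luciferase luminescence where a drop means cytotoxicity; cells exposed to compound for one day before reading; 0% = DMSO only and full loss = 92 µM tetraoctylammonium bromide; nearly all actives have a fitted effect of over 55% in size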
[8] = Cell Viability - LYMP2-016 (AID 984); further: on the % scale 0 is the no-effect control and ±100 the full control effect; nearly all actives have a fitted effect of over 55% in size
Method in brief: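 Cells were seeded at 2500 per well and rested 5 hr before a 24 hr compound exposure at 37 C. Viability was then gauged as cellular ATP by luciferase luminescence, with AC50 values fitted to the Hill equation.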

[9] = Cell Viability - LYMP2-018 (AID 985);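 further: plate controls were DMSO only for no effect and tetraoctylammonium bromide at 92 µM for full effect; nearly all actives have a fitted effect of over 50% in size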
Method in brief: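 Luminescent ATP signal (CellTiter-Glo, read after 30 min at room temperature) reports viable cells after 24 hr compound treatment at 37 C. Concentration-response data were fitted to the standard Hill equation for AC50.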

[10] = Cell Viability - LYMP2-020 (AID 986);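 further: series mostly up to about 92 µM; plate controls were DMSO only for no effect and tetraoctylammonium bromide at 92 µM for full effect; nearly all actives have a fitted effect of over 55% in size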
Method in brief: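 Luminescent ATP signal (CellTiter-Glo, 30 min at room temperature) is the read-out after 24 h compound treatment of lymphoblastoid cells at 37 C. AC50 values come from Hill-equation fits across concentrations.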

[11] = Cell Viability - LYMP2-022 (AID 987)
Method in brief: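 qHTS: human lymphoblastoid cells 2500/well; 5 hr 37 C; cpd added; 24 hr 37 C; CellTiter-Glo, 30 min RT; luminescence. AC50 via Hill fit; tetraoctylammonium bromide positive ctrl.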

[12] = Cell Viability - LYMP2-024 (AID 988);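 further: plate controls were DMSO only for no effect and 92 µM tetraoctylammonium bromide for full effect; nearly all actives have a fitted effect of over 60% in size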
Method in brief: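 Steps: seed 2500 cells/well, 5 hr 37 C; add compound, 24 hr 37 C; add CellTiter-Glo, 30 min room temperature; read luminescence. AC50 derived by Hill modelling of concentration-dependent ATP loss.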

[13] = Cell Viability - LYMP2-026 (AID 989); further: on the % scale 0 is the no-effect control and ±100 the full control effect; nearly all actives have a fitted effect of over 50% in size
Method in brief: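 Luminescent ATP signal (CellTiter-Glo, 30 min room temperature) measures viable lymphoblastoid cells after 24 hr compound treatment at 37 C. Decreased ATP reflects acute toxicity; AC50 values come from Hill-equation modeling.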

[14] = Cell Viability - LYMP1-002 - Assay at 24 hr (AID 993); further: on the % scale 0 is the no-effect control and ±100 the full control effect
Method in brief: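 Cells plated 2500/well, 5 hr 37 C; compounds added, 24 hr 37 C; CellTiter-Glo added, 30 min RT; luminescence read. Tetraoctylammonium bromide positive control. Hill-equation AC50.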

[15] = Cell Viability - LYMP1-002 - Assay at 40 hr (AID 994)
Method in brief: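 Luminescent ATP signal served as the viability readout, with decreases taken as toxicity. Cells were treated with compounds across a concentration range for 40 hours at 37 C, and AC50 values came from standard Hill modeling.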

[16] = qHTS Assay for Identification of Small Molecule Inducers of Hypoxia Response (AID 2120; active means well fitted curve in the direction sought with a large enough effect in the signal ratio, with a control signal flat, not every such curve was filed as active; the % refers to the signal ratio; further: 0% is about no effect)
Method in brief: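 ME-180 HRE-bla cells plated in Opti-MEM/0.5% dialyzed FBS, rested 4-5 h, then dosed with compound titrations by pin tool. After 17 h at 37 degrees C, CCF4 dye loaded 2.5 h at RT; 460/530 nm ratio gave %Activity and AC50.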

[17] = target: Estrogen receptor (Homo sapiens) (UniProt P03372); test: qHTS assay for small molecule antagonists of estrogen receptor alpha signaling (AID 588513; active means well fitted curve in the direction sought with a large enough effect in the signal ratio, with a control signal flat, not every such curve was filed as active; the % refers to the signal ratio; further: on the % scale 0 is the no-effect control and ±100 the full control effect)
Estrogen receptor (Homo sapiens), sequence (P03372 whole entry, looked up): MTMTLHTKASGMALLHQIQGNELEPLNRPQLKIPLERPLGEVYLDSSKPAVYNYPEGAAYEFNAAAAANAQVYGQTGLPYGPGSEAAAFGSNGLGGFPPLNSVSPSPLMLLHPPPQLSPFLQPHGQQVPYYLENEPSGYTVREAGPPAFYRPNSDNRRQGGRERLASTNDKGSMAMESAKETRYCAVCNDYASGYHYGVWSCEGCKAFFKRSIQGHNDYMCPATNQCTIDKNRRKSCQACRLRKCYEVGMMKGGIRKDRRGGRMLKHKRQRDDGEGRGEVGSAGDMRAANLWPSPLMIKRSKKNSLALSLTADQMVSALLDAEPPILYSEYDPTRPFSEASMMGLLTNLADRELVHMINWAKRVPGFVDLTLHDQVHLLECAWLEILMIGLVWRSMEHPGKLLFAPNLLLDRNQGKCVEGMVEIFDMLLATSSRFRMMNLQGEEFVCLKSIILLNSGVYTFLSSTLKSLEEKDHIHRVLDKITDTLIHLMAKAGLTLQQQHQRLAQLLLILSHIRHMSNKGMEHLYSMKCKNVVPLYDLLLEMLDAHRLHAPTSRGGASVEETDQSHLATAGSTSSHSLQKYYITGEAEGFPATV
Method in brief: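 Fluorescence from CCF4 substrate after 2 h at room temperature gave reporter activity; cells had been exposed to compound and 0.5nM 17-beta-estradiol for 18 h at 37 C. Hill-equation fitting yielded IC50 and maximal response.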

[18] = Cell Viability - LYMP2-014 (AID 983);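 further: series mostly up to about 92 µM; plate controls were DMSO only for no effect and 92 µM tetraoctylammonium bromide for full effect; nearly all actives have a fitted effect of over 50% in size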
Method in brief: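 Luminescent ATP signal (CellTiter-Glo, 30 min at room temperature) serves as the viability read-out after 24 hr compound exposure at 37 C. Cells were seeded at 2500 per well and settled 5 hr beforehand.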

[19] = target: Androgen receptor (Homo sapiens) (UniProt P10275); test: qHTS assay for small molecule agonists of androgen receptor signaling (AID 588515; active means well fitted curve in the direction sought with a large enough effect in the signal ratio, with a control signal flat; the % refers to the signal ratio; further: on the % scale 0 is the no-effect control and ±100 the full control effect); settings: AR-UAS-bla HEK293, beta-lactamase ratio, agonist 16 h; active compounds read high
Androgen receptor (Homo sapiens), sequence (P10275 whole entry, looked up): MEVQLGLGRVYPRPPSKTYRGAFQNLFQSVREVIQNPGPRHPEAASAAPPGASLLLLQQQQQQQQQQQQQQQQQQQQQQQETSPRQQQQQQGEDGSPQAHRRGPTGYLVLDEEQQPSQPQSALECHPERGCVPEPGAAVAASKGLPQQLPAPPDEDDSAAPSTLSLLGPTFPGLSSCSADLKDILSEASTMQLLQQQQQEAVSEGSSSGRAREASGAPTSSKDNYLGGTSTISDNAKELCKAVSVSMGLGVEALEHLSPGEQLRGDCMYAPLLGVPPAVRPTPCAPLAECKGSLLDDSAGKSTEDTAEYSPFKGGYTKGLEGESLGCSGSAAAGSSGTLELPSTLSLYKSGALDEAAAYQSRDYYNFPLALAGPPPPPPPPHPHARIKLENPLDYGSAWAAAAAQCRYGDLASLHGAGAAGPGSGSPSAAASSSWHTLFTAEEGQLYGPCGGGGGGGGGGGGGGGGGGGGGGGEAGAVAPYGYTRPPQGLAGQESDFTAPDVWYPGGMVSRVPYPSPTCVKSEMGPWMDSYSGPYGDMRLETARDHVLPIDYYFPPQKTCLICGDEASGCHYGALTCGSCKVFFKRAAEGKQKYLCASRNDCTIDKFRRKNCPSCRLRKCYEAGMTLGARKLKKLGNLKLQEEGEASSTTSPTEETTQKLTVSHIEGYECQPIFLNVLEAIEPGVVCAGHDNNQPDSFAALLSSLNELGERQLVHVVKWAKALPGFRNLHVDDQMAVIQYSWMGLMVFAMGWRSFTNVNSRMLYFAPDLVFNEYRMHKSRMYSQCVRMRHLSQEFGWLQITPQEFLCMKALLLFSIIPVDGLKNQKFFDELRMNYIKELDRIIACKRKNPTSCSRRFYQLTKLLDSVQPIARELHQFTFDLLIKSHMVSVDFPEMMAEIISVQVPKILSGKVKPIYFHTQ
Method in brief: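 EC50 and efficacy came from Hill fits of titrations (up to 92 uM) normalized to 30 nM R1881 as 100% and DMSO as 0%. Compound exposure was 16 h at 37 C on AR-UAS-bla HEK293 cells, with a 405/460/530 nm CCF4 fluorescence read.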

[20] = target: Estrogen receptor (Homo sapiens) (UniProt P03372); test: qHTS assay for small molecule agonists of estrogen receptor alpha signaling (AID 588514; calls by dose curve;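 further: 0% = vehicle only and 100% = reference agonist; nearly all actives have a fitted effect of over 70% in size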)
Method in brief: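 Cells were plated at 5000/well, incubated 4 hrs at 37 C, dosed with compound titration series, incubated 18 hrs at 37 C, loaded with CCF4 dye for 2 hrs at RT, then fluorescence was read.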

CC=C(Cl)Cl
inactive: Potency [1] | Potency [2] | Potency [3] | Potency [4] | Potency [5] | Potency [6] | Potency [7] | Potency [8] | Potency [9] | Potency [10] | Potency [11] | Potency [12] | outcome [13] | Potency [14] | Potency [15] | outcome [16] | outcome [17]

CCCC(Cl)CCCC(Cl)CCC(Cl)CCC(Cl)CCC(Cl)CCCC(Cl)CCC (configuration not stated)
inactive: Potency [1] | Potency [2] | Potency [3] | Potency [4] | Potency [6] | Potency [7] | Potency [18] | Potency [8] | Potency [9] | Potency [10] | Potency [11] | Potency [12] | outcome [13] | Potency [14] | Potency [15] | outcome [16] | outcome [17] | activation [19] -5.75%

CO[Si](CCCNCCC[Si](OC)(OC)OC)(OC)OC
inactive: Potency [1] | Potency [2] | Potency [3] | Potency [4] | Potency [5] | Potency [6] | Potency [7] | Potency [18] | Potency [8] | Potency [9] | Potency [10] | Potency [11] | Potency [12] | outcome [13] | Potency [14] | Potency [15] | outcome [16] | outcome [17]

CNC(=O)N(c1ccccc1)c1ccccc1
inactive: Potency [2] | Potency [3] | Potency [5] | Potency [6] | Potency [7] | Potency [8] | Potency [9] | Potency [10] | Potency [11] | Potency [12] | outcome [13] | Potency [14] | Potency [15] | outcome [16] | outcome [17] | activation [19] -11.4%

CC(C)=CCl
inactive: Potency [1] | Potency [2] | Potency [3] | Potency [4] | Potency [5] | Potency [6] | Potency [7] | Potency [18] | Potency [8] | Potency [9] | Potency [10] | Potency [11] | Potency [12] | outcome [13] | Potency [15] | outcome [16] | outcome [17]

CCN(Cc1ccccc1)c1ccccc1
inactive: Potency [1] | Potency [2] | Potency [3] | Potency [4] | Potency [5] | Potency [6] | Potency [7] | Potency [18] | Potency [9] | Potency [10] | Potency [11] | Potency [12] | outcome [13] | Potency [14] | Potency [15] | outcome [16] | Potency [20] | activation [19] 11.1%

CCCCCCCN
inactive: Potency [1] | Potency [2] | Potency [3] | Potency [4] | Potency [5] | Potency [6] | Potency [7] | Potency [18] | Potency [8] | Potency [9] | Potency [10] | Potency [11] | Potency [12] | outcome [13] | Potency [15] | outcome [16] | outcome [17]

CC(C)CCOC(=O)/C=C/c1ccccc1
inactive: Potency [1] | Potency [2] | Potency [3] | Potency [4] | Potency [5] | Potency [6] | Potency [7] | Potency [18] | Potency [8] | Potency [9] | Potency [10] | Potency [11] | Potency [12] | outcome [13] | Potency [14] | Potency [15] | outcome [16] | outcome [17]

C[C@@H]1CC2(OC3C[C@@]4(C)C5=CC[C@H]6C(C)(C)C(O[C@@H]7OC[C@@H](O)[C@H](O)[C@H]7O)CC[C@@]67C[C@@]57CC[C@]4(C)C31)OC(O)C1(C)OC21 (some centres not stated)
inactive: Potency [1] | Potency [2] | Potency [3] | Potency [4] | Potency [5] | Potency [6] | Potency [7] | Potency [18] | Potency [9] | Potency [10] | Potency [12] | outcome [13] | Potency [14] | outcome [16] | outcome [17] | activation [19] -11%

CN(C)CCCCl
inactive: Potency [1] | Potency [2] | Potency [3] | Potency [4] | Potency [5] | Potency [6] | Potency [7] | Potency [18] | Potency [9] | Potency [10] | Potency [11] | outcome [13] | Potency [14] | Potency [15] | outcome [16] | outcome [17]

Cc1cccc(C(=O)O)c1[N+](=O)[O-]
inactive: Potency [1] | Potency [2] | Potency [3] | Potency [4] | Potency [5] | Potency [6] | Potency [7] | Potency [18] | Potency [8] | Potency [9] | Potency [10] | Potency [11] | Potency [12] | outcome [13] | Potency [14] | outcome [16] | outcome [17]

C=CCCCCCC
inactive: Potency [1] | Potency [2] | Potency [3] | Potency [4] | Potency [5] | Potency [6] | Potency [7] | Potency [18] | Potency [9] | Potency [10] | Potency [11] | Potency [12] | outcome [13] | Potency [14] | Potency [15] | outcome [16] | outcome [17]

CCOCC(=O)O
inactive: Potency [1] | Potency [2] | Potency [3] | Potency [4] | Potency [5] | Potency [6] | Potency [7] | Potency [18] | Potency [9] | Potency [10] | Potency [11] | Potency [12] | outcome [13] | Potency [14] | Potency [15] | outcome [16] | outcome [17]
